CF NFkB block = inhibitors of PAF-induced NF-kB signaling, primary screen, cell-based, GFP fluorescence, uHTS | KKLEB NF-kB-GFP reporter, GFP fluorescence overnight | 360,000 tested, 0.86% active | inhibition, % at 5 µM | AID 588850, 2011;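 active = at least 50% inhibition at 5 µM, scaled per plate between neutral and stimulator controls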;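 also: PAF is a Pseudomonas aeruginosa culture filtrate used as stimulus; plate controls were PAF-stimulated DMSO wells for no effect and unstimulated DMSO wells for full effect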
PAX8 reporter = inhibitors of PAX8-driven TPO luciferase reporter, primary screen, RMG-I cells, single concentration; 360,000 tested, 1.2% active; inhibition, % at 12.6 µM; SteadyGlo, 24 h; AID 652154, 2013;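 active = mean replicate inhibition at least 60% with every replicate also reaching 60%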;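 also: luciferase light reporting Pax8 driven TPO promoter activity; plate controls were median of neutral control wells for no effect and mitoxantrone controls for full effect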
KKLEB tox = cytotoxicity in KKLEB CF airway cells, primary screen, cytotoxicity control for CF NF-kB inhibitor project, cell-based, uHTS, fluorescence assay plates; activity change (cytotoxicity), % at 5 µM; 360,000 tested, 0.36% active; KKLEB CF airway cells viability, ATPlite luminescence, overnight; stronger effect = lower value; cells stimulated with P. aeruginosa culture filtrate; AID 602141, 2011;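 active = corrected activity change at or below -50% at 5 µM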
HIF-2a inh = HIF-2a reporter inhibitors, primary screen, luminescence, 786-0 RCC cells; 786-0 RCC cells HIF-2a reporter, luciferase luminescence, overnight; inhibition, % at 18.8 µM; 360,000 tested, 0.72% active; AID 624352, 2012;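 active = inhibition of the luminescence signal of 40% or more relative to plate controls, in a single-dose primary screen at 18.75 µM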
EWS-Fli block = EWS/Fli-driven NR0B1 reporter inhibitors, primary screen, A673 cells, NR0B1 luciferase, luminescence, MLPCN library; viability-normalised; inhibition, % at 12.6 µM; 350,000 tested, 0.67% active;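 active = mean inhibition of at least 50% after viability correction, with every replicate also passing that limit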;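 also: firefly luciferase signal divided by Alamar Blue viability fluorescence both relative to DMSO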
Active calls of the source: *; x = no result shown. An excerpt weighted towards active compounds, which were near 2.1% of everything screened.

SMILES	CF NFkB block	PAX8 reporter	KKLEB tox	HIF-2a inh	EWS-Fli block
O=C(C1CCC1)N1CC[C@@H]2[C@H]1c1cc(-c3cccc(F)c3)ccc1N[C@@H]2CO	x	9	x	x	-1
Nc1ncnc(Sc2ncccn2)c1[N+](=O)[O-]	55*	1	-6	30	16
Cc1c(P(=S)(c2ccccc2)c2ccccc2)[n+]2ccccc2n1CCc1ccccc1	45	89*	-8	7	17
CCN(CCO)c1ccc(N=Nc2cc(C)[nH]n2)cc1	1	87*	-14	55*	64*
C[C@@H]1CN([C@H](C)CO)C(=O)c2cc(NS(=O)(=O)c3ccc(Cl)cc3)ccc2O[C@@H](C)CCCCO[C@@H]1CN(C)CC1CCCCC1	x	78*	x	x	61*
COc1ccc(CN2[C@H](CO)[C@H]3c4ccccc4NC[C@H]32)cc1	x	96*	x	x	48
C[C@H]1CN([C@@H](C)CO)S(=O)(=O)c2ccc(C#CCN(C)C)cc2O[C@@H]1CN(C)C(=O)C1CC1	x	x	x	x	3
CC(C)N=C(N)N=C(N)Nc1ccc(Cl)cc1	6	-11	-14	-2	-9
CCNC(=O)C[C@@H]1CC[C@H]2[C@H](COc3ccc(NS(C)(=O)=O)cc3C(=O)N2C)O1	x	-1	x	x	-1
Cc1noc(C)c1S(=O)(=O)Nc1cccc2c1O[C@H](CN(C)Cc1ccc(C(=O)Nc3ccccc3N)cc1)[C@H](C)CN([C@H](C)CO)C2=O	x	6	x	x	-4
COC(=O)C(C#N)C(=C1C(=O)CC(C)(C)CC1=O)c1ccc(O)cc1 (stereo unspecified)	-6	x	-50*	-1	x
O=[N+]([O-])c1ccc(O)c(/C=N/Nc2ccc(Cl)nn2)c1	62*	x	-81*	-42	x
CC(=O)c1cccc(-c2ccnc3c2CC(C(=O)NCCc2ccccc2)O3)c1 (stereo unspecified)	-10	1	-2	-19	54*
O=C(NCc1ccco1)c1cc(-c2ccccc2)nc2ccccc12	-31	x	6	-1	x
C[C@@H](O)C#Cc1ccc2c(c1)O[C@H](CN(C)Cc1ccc(-c3ccccc3)cc1)[C@@H](C)CN([C@@H](C)CO)S2(=O)=O	x	103*	x	x	-1
Cc1csc(NC(=O)c2cc3c(s2)CCCC3)n1	-5	x	-29	-3	x
Cc1c(-n2c(O)c(C3=c4ccccc4=NC3=O)sc2=O)c(=O)n(-c2ccccc2)n1C	-10	-9	9	6	17
COc1ccc(-c2ccc(C(C)=O)cc2)cc1[C@H]1[C@@H]2C=CCC[C@@]2(C)C(=O)N1Cc1ccccc1	26	62*	-8	33	2
C[C@@H]1CN([C@H](C)CO)C(=O)c2cc(NC(=O)Cc3ccccc3)ccc2O[C@@H](C)CCCCO[C@H]1CN(C)Cc1ccc(Cl)c(Cl)c1	x	97*	x	x	9
O=C(C[C@H]1CC[C@@H]2[C@H](COC[C@@H](O)CN2S(=O)(=O)c2ccc(F)cc2)O1)NCc1ccc(Cl)c(Cl)c1	x	-10	x	x	1
CC(=O)[C@H]1CC[C@H]2[C@@H]3CCC4=CC(=O)CC[C@]4(C)[C@H]3[C@H](O)C[C@]12C	-29	-17	15	-4	-2
CN(C)C(=O)C[C@H]1C=C[C@@H](NC(=O)Nc2cccc(F)c2)[C@H](CO)O1	x	-6	x	x	-7
O=[N+]([O-])c1cc(S(=O)(=O)Oc2ccccc2)ccc1Cl	88*	10	-72*	88*	22
C[C@H]1CCCCO[C@@H](CN(C)Cc2ccc(C(F)(F)F)cc2)[C@@H](C)CN([C@@H](C)CO)C(=O)c2cc(NS(=O)(=O)c3cccs3)ccc2O1	x	96*	x	x	18
O=C(c1ccc(Cl)cc1)C1CCN(Cc2ccccc2)CC1	9	30	-9	2	2
COc1ccc(NC(=O)Nc2ccc3c(c2)[C@@H]2C[C@@H](CC(=O)N4CCc5ccccc5C4)O[C@@H](CO)[C@@H]2O3)cc1	x	-5	x	x	6
Cc1noc(C)c1S(=O)(=O)Nc1ccc2c(c1)C(=O)N([C@H](C)CO)C[C@H](C)[C@@H](CN(C)CC1CCCCC1)O2	x	x	x	x	-3
Cc1ccc(S(=O)(=O)Nc2ccc3c(c2)C(=O)N([C@@H](C)CO)C[C@H](C)[C@H](CN(C)Cc2ccc(C(F)(F)F)cc2)OCCCC[C@@H](C)O3)cc1	x	102*	x	x	9
NC(=O)C1CCN(C(=O)/C=C/c2ccccc2[N+](=O)[O-])CC1	8	9	-2	7	-6

Source: PubChem BioAssay (several laboratories)
